# Values without a mark were called inactive. How the calls were made is not given here.
# Target: Pantothenate synthetase (Mycobacterium tuberculosis (strain ATCC 25618 / H37Rv)) (UniProt P9WIL5)
# Test: Coupled enzyme confirmation of inhibitors against recombinant Mtb PanC (AID 375);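 further: 0% = full reaction with vehicle and 100% = no enzyme background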
# Settings: coupled enzyme assay; at 10 µM, stronger effect = higher value
# Sequence of Pantothenate synthetase (Mycobacterium tuberculosis (strain ATCC 25618 / H37Rv)) (P9WIL5 whole entry, looked up): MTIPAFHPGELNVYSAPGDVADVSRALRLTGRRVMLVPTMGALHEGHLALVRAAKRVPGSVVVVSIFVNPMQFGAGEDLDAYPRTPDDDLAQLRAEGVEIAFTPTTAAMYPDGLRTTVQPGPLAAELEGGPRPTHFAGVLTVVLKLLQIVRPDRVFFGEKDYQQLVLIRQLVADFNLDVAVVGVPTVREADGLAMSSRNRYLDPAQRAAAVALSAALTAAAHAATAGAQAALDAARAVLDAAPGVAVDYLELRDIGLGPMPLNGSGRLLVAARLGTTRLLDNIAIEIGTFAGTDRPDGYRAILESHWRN
row,SMILES,inhibition [%]
1,O=C1COc2ccc(C(=O)NCc3ccco3)cc2N1,0
2,O=S(=O)(c1cccs1)N1CCN(Cc2nc3ccccc3s2)CC1,0
3,Cc1nnc(C)n1/N=C/c1cccc(Oc2ccccc2)c1,1
4,COc1ccc(NC(=O)c2cc(C3CC3)on2)c(OC)c1,0
5,C=CCn1c(COc2cccc(C)c2)nnc1SCC(=O)NC(=O)NCc1ccco1,0
6,CCCCn1cnc2c1c(=O)n(C)c(=O)n2C,2
7,CCOC(=O)c1ccccc1NC(=O)CSc1nnc(COc2ccccc2C)n1C,2
8,Cc1nc(=S)n(-c2ccccc2)[nH]1,0
9,O=C(OCc1cc2ccccc2[nH]c1=O)c1ccncc1,7
10,CN(C)c1ccc(C(=O)Nc2nnc(-c3ccc(Cl)cc3)o2)cc1,0
11,Cc1c(C)n(C(=O)CN2CCN(c3ccccn3)CC2)c2ccccc12,0
12,CN(CC(=O)N1CCN(c2ccc(F)cc2)CC1)S(=O)(=O)c1ccc(F)cc1,0
13,O=C(Oc1ccc2c(c1)CCC2)N1CCOCC1,0
14,Cc1ccc(S(=O)(=O)CCC(=O)Nc2ccc3c(c2)OCO3)cc1,6
15,COc1ccc(-c2cc(N3CCCC3)n3ncnc3n2)cc1,9
16,CCCOc1ccccc1NC(=O)c1ccc(N)cc1,3
17,COC(=O)COc1ccc(C(=O)OC)cc1,2
18,Cc1noc(NS(=O)(=O)c2ccc(N)cc2)c1C,0
19,Cc1ccc(C(c2sc3ncnn3c2O)N2CC(C)CC(C)C2)cc1 (stereo not given),0
20,Cc1noc(/C=C/N(C)C)c1S(=O)(=O)N1CCCC(C(=O)N2CCCCC2)C1 (stereo not given),7

row,SMILES,inhibition [%]
1,COCc1nnc(NS(=O)(=O)c2ccc(Br)cc2)s1,2
2,CCCn1c(NCc2ccc3c(c2)OCO3)nc2ccccc21,0
3,Cc1ccc(C(=O)CCC2CCCC2=O)cc1 (stereo not given),0
4,CN1CCCN(C(=O)c2cc(=O)[nH]c3ccccc23)c2nc3ccccc3nc21,0
5,COc1ccc(C2C(C(C)=O)=C(C)N=c3s/c(=C\c4ccc5c(c4)OCO5)c(=O)n32)c(OC)c1 (stereo not given),0
6,c1coc(-c2nnc(-c3cccs3)o2)c1,16
7,CCOC(=O)CN1CC23C=CC(O2)C(C(=O)Nc2ccc(OCC)cc2)C3C1=O (stereo not given),3
8,CCOc1ncccc1C(=O)OCC(=O)N1CC(=O)Nc2ccccc21,0
9,CC(=O)N(c1ccc(Br)cc1)C1C=CS(=O)(=O)C1 (stereo not given),2
10,CCN(C(=O)c1cc2cc3ccc(C)cc3nc2o1)c1ccc(OC)cc1,6
11,CCCC(C(=O)NCc1ccco1)N(C(=O)CNS(=O)(=O)c1ccc(Cl)cc1)C1CCCC1 (stereo not given),0
12,O=C(c1ccco1)N1CCN(/C(=N/S(=O)(=O)c2cccs2)c2ccccc2Cl)CC1,0
13,O=C(NCCc1ccccc1)c1cc(-c2ccco2)on1,5
14,CCOC(=O)c1c(C)[nH]c(C)c1C(=O)COC(=O)CNC(=O)c1ccc(OCC)cc1,0
15,Nc1nnc(-c2cccc(Cl)c2Cl)c(N)n1,2
16,CC(Oc1ccccc1)C(=O)NC1CC(C)(C)NC(C)(C)C1 (stereo not given),0
17,CCOc1ccc(C2CC(c3cccc(OC)c3)Nc3nc(N)nn32)cc1 (stereo not given),0
18,CC(=O)NC1(C(F)(F)F)NC(=O)N(CC(C)C)C1=O (stereo not given),0
19,N#Cc1cc2c(nc1SCC(=O)Nc1sc3c(c1C#N)CCC3)CCCCC2,0
20,CCn1c(=O)c(C(=O)NCCc2ccccc2)c(O)c2ccccc21,0
